# Source: PubChem BioAssay AID1745850 (National Center for Advancing Translational Sciences (NCATS), 2022)
# In all, about 2,100 compounds went through this assay and about 260 (12%) were called active. Not shown: some 58% with an inconclusive outcome. The list shows a part of the results. Unmarked numbers belong to inactive results. Calls come from the whole dose curve; as a rule, active = well fitted cell-killing curve with a large enough effect; inconclusive = small, poorly fitted or top-dose-only effect, or effect the other way; inactive = flat fitted curve, though single readings scatter.
# Test: Viability Counterscreen for Confirmatory qHTS for Inhibitors of ATXN expression; note: nearly all actives have a fitted effect of over 50% in size
# Details: HEK-293 ATXN2-luc cells viability, CellTiter-Fluor, 24 h; activity change, negative = cytotoxicity: at the top concentration
# Source text: PI: Daniel Scoles Ph.D. University of Utah School of Medicine, Salt Lake City, Utah MLPCN Grant: NS073009 Spinocerebellar ataxia type 2 (SCA2) is a multisystem neurodegenerative disease caused by a dominantly acting mutation leading to expansion of a polyQ domain in the ataxin-2 protein (ATXN2). SCA2 patients develop progressive ataxia and later lose function in other neuronal systems. Prominent parkinsonian signs develop in some patients. Like many neurodegenerative disorders, no symptomatic or disease-modifying treatments are known. The primary objective of the proposed research is to identify compounds inhibiting ATXN2 expression and to test them for efficacy in SCA2 mouse models. We have developed a cell-based assay paired with an in vivo mouse model using identical luciferase expression constructs. This approach takes advantage of an ATXN2-luciferase transgene, with the luciferase gene flanked by the upstream and downstream portions of the ATXN2 gene. Here we describe a 5-7 dose quantitative high thoroughput screen (qHTS) for compounds lowering ATXN2 expression. We screened the NIH Molecular Libraries Small Molecule Repository (MLSMR) and NCGC's mechanistically annotated (MIPE) and drug repurposing (NPC) collections of compounds for lowering expression of an ATXN2-luciferase reporter in HEK-293 cells. The assay is a multiplexed cell viability assay to ensure target reduction in the absence of cytotoxicity. Secondary qHTS assays included a CMV-luciferase reporter expressed in HEK-293 cells as well as a biochemical assay using recombinant luciferase to detect inhibitors of the reporter enzyme. Compounds that inhibit ATXN2 expression but is not cytotoxic were selected for confirmatory and secondary screens.
# PROTOCOL TABLE (as described by Inglese J, Shamu CE and Guy RK. 2007) SEQUENCE No. (e.g., 1, 2, 3, etc.); […] (e.g., Cells, Incubation, Reagent, etc.); VALUE; DESCRIPTION. 1; Cells; 4 uL; white, solid bottom, 1536-well Greiner assay plate. 2; Incubation; 2 hr; 37 degree C in 5% humidified CO2. 3; Compounds; 23 nL; Kalypsis pintool (Wako USA) equipped with a 1536-well pin head. 4; Incubation; 24 hr; 37 degree C in 5% humidified CO2. 5; Reagent; 1 uL; Gly-Phe-7-Amino-4-trifluoromethylcoumarin. 6; Incubation; 30 min; 37 degree C in 5% humidified CO2. 7; Detection; Fluorescence; ViewLux plate reader (PerkinElmer). 8; Reagent; 3 uL; SteadyGlo luciferase solution (Promega). 9; Incubation; 5 min; room temperature. 10; Detection; Luminescence; ViewLux plate reader (PerkinElmer). NOTES (numbers refer to Sequence numbers above) 1. S2 cells expressing ATXN2-luciferase reporter were suspended in phenol-red free DMEM and dispensed in assay plates using a Multidrop Combi dispenser (Thermo Fisher Scientific). Wells containing medium only were plated on each plate, and values were used to normalize (100% inhibition) in the luciferase and CellTiter-Fluor assays. 2. Assay plates were incubated. Evaporation was prevented by covering assay plates with metal lids containing holes to allow gas diffusion. 3. Compounds were added in a dose response manner with the final concentrations of 57, 11.4, 2.28, 0.46, 0.091, 0.018, 0.0037 uM. Vehicle-only plates, with DMSO being pin-transferred to columns 5-48, were inserted uniformly at the beginning and the end of each library to monitor and record any shifts in assay performance. 5. 125 uM Gly-Phe-7-Amino-4-trifluoromethylcoumarin (MP Biomedicals) working concentration was used at a final concentration of 25 uM. 7. To assess cell viability; the assay plates were read using the ViewLux high-throughput CCD imager (PerkinElmer), wherein single end-point fluorescence measurement was acquired (excitation 405/10; emission 540/25 nm). 8. Detection reagent SteadyGlo Luciferase (Promega) was added to the assay plate. 10. Luminescence is then measured on the ViewLux imager equipped with a clear emission filter using a 2 sec exposure. […]
# Potency is the fitted concentration of half-maximal effect.
SMILES,"activity change, negative = cytotoxicity",Potency
Cc1cc(C(=O)CN2C(=O)c3ccccc3S2(=O)=O)c(C)n1C(C)C,4.42%,
Cc1cc(C)c(C(=O)N2CCCC(N3CCN(c4cccc(C(F)(F)F)c4)CC3)C2)o1 (centres undefined),-17.7%,
CCOC(=O)c1ccc(NC(=O)c2nc[nH]c2C(=O)N[C@H](C)c2ccccc2)cc1,1.71%,
Cc1ccc(S(=O)(=O)c2nc(NCc3ccc4c(c3)OCO4)sc2Cl)cc1,-19.2% [at 57.5 µM],
COc1ccccc1N1CCN(Cc2ccc(O)c3ncccc23)CC1,,2.82 µM (active)
COc1ccc(C)cc1NC(=O)C(Sc1nnc(-c2ccncc2)n1-c1ccc(Cl)cc1)c1ccccc1 (centres undefined),-12.9%,
CC(=O)Nc1cc(-c2ccc(C(=O)NC3CC3)cc2)cn2c(-c3cccc(C(C)=O)c3)cnc12,-20.7% [at 57.5 µM],
CN(Cc1cnc2nc(N)nc(N)c2n1)c1ccc(C(=O)NC(CCC(=O)O)C(=O)O)c2ccccc12 (centres undefined),-30.4% [at 57.5 µM],
CC(C(=O)c1ccc(-c2ccccc2)cc1)[n+]1cccc(NC(=O)c2ccccc2)c1 (centres undefined),-5.41%,
CCOC(=O)c1c(C)nn(-c2ccc(NC(=O)/C=C/C(=O)O)cc2)c1C,-10.3% [at 57.5 µM],
COc1ccc2nc(C)cc(NCc3cccc(C(F)(F)F)c3)c2c1,,22.4 µM (active)
O=C(/C=C\c1ccco1)Nc1nc(-c2ccc3ccccc3c2)cs1,-19.3%,
COc1cc(Nc2ncc3c(n2)CCN(C(=O)Nc2ccc(C(C)C)cc2)C3)cc(OC)c1OC,-27.8%,
CC(=O)C(C(C)=O)c1c(Cl)c(O)c(O)c2c(C(=O)c3ccccc3)coc12,,12.6 µM (active)
C/C(=N\NC(=O)C12CCC(C)(C(=O)O1)C2(C)C)c1ccccc1O (centres undefined),-16.2%,
C/C(=N\Nc1cc(N2CCOCC2)nc(C)n1)c1cccc([N+](=O)[O-])c1,-4.32%,
COc1cccc(/C=N/Nc2ncnc3c2ncn3Cc2ccccc2)c1O,-7.4%,
Cn1c(N)c(C(=O)Nc2ccc(-c3ccccc3)cc2)sc1=S,-20.9% [at 57.5 µM],
O=C(N/N=C/c1cc(Br)ccc1O)c1ccncc1,-3.23%,
Cc1nc(SC2CC(=O)N(c3ccccc3)C2=O)n[nH]1 (centres undefined),-11.3% [at 57.5 µM],
O=C(CCN1C(=O)C2CC=CCC2C1=O)Nc1nc(-c2ccc(F)c(F)c2)cs1 (centres undefined),-16.4% [at 57.5 µM],
CC1CC2(C)Oc3ccccc3CC2C(C)C1CNCCCN(C)C (centres undefined),,25.1 µM (active)
Cc1ccc(Nc2c(-c3ccccn3)nc3cc(C)ccn23)cc1,,10 µM (active)
CCCCCn1c(=N)n(CC(O)COc2ccccc2OC)c2ccccc21 (centres undefined),,3.98 µM (active)
COc1ccccc1NC(=O)Nc1nc(CC(=O)N2CCN(c3ccccc3)CC2)cs1,-22% [at 57.5 µM],

SMILES,"activity change, negative = cytotoxicity",Potency
CCSc1nc2ccccc2n1C(=O)/C=C\c1ccc(OC)c(OC)c1,,7.94 µM (active)
Oc1ccc(C2CNCc3sccc32)cc1O (centres undefined),-19.8% [at 57.5 µM],
Cc1ccc(SC2=C(Sc3ccc(C)cc3)C(=O)c3ccccc3C2=O)cc1,-12.3% [at 57.5 µM],
COc1cc2[nH]c(=O)n(CCCCCC(=O)N3CC=C(c4ccccc4)CC3)c(=O)c2cc1OC,,3.16 µM (active)
Cc1ccc(NC(=O)c2ccc(-c3nn(C)c(=O)c4ccccc34)cc2)cc1,-27.2% [at 57.5 µM],
Cc1ccc(S(=O)(=O)c2cc3cc(Br)ccc3oc2=O)cc1,-3.3% [at 57.5 µM],
Nc1c(C(=O)NCc2ccc3c(c2)OCO3)c2nc3ccccc3nc2n1CCCN1CCOCC1,-24.5% [at 57.5 µM],
COC(=O)c1c(NC(=O)c2ccc([N+](=O)[O-])o2)sc2c1CCN(C(C)C)C2,,28.2 µM (active)
Cc1ccc(C(=O)CN2C(=O)c3ccccc3S2(=O)=O)cc1,5.17%,
O=C1C=Cc2cccc3ccc(O)c1c23,4.45%,
Nc1cccc2c1C(=O)N(C(=O)/C=C/c1cccc(Br)c1)C2=O,2.1% [at 57.5 µM],
CN(CC(=O)Nc1cccc(F)c1)CC(=O)Nc1cccc2ccccc12,-16.6% [at 57.5 µM],
CCOC(=O)c1ccc(/C=C2/C=C(c3ccccc3)N(c3ccc(Cl)c(C(=O)O)c3)C2=O)cc1,-28.3% [at 57.5 µM],
N#Cc1ccc(-c2nc3cc(Cl)ccc3c(=O)n2O)cc1,-15.2%,
CC(=O)c1ccc(S(=O)(=O)N2CCN(CCOc3ccc(Br)cc3)CC2)cc1,-18.1%,
COc1ccccc1OCCN1CSC(=S)N(C)C1,,20 µM (active)
CCn1c2ccccc2c2cc(NC(=O)COC(=O)c3ccccc3F)ccc21,2.58%,
COc1ccc(CCNC2=C(Cl)C(=O)N(Cc3ccccc3)C2=O)cc1OC,-4.27%,
CN(C)CCC(c1ccc(Br)cc1)c1ccccn1 (centres undefined),-18.7% [at 57.5 µM],
O=C(NC1=CC(=O)c2ccccc2C1=O)c1ccccc1,,14.1 µM (active)
CCOc1cc(/C=C(/C#N)c2nc3ccccc3[nH]2)ccc1Oc1ccc([N+](=O)[O-])cn1,-26% [at 57.5 µM],
O=C(CCc1ccccc1)NNC(=O)c1cc(Cl)ccc1O,-11.5%,
COCc1cc(CN2CCCC2)c(O)c2ncccc12,-19.9%,
CC(=O)NC(c1ccc(C)cc1)c1cc(Cl)c2cccnc2c1O (centres undefined),,11.2 µM (active)
